Measurements reported in PubChem BioAssay AID1159580 (chemical genetic matrix, 2015).
Among all 5,500 compounds or so, about 2,000 (36%) were called active. Inconclusive results (about 18%) are left out. No stated cut-off is given here; in the data, active means normalized growth mostly below about 0.91 (no sharp cut-off); inconclusive means no clear call, values can overlap the other calls; inactive means mostly above about 0.92. The list shows a part of the results.

Experiment: chemical genetic growth profiling, strain panel (AID 1159580);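 further: tested at 20 µM; growth read once vehicle control cultures reached saturation at 30 °C; 1 = growth at the plate median or of vehicle wells; lower values mean less growth of the strain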
Details: growth OD

Measured: normalized growth

CCN(CC)C(=O)c1cccc(C)c1
inactive: S. cerevisiae deletion strains, locus YKL009W, strain mrt4, hits give low values 0.956 | S. cerevisiae deletion strains, locus YKL068W, hits give low values 0.989 | S. cerevisiae deletion strains, locus YKL085W, strain MDH1 (second series), hits give low values 1 | S. cerevisiae deletion strains, locus YKL085W, strain MDH1, hits give low values 1 | S. cerevisiae deletion strains, locus YKL160W, strain elf1, hits give low values 1.02 | S. cerevisiae deletion strains, locus YKL190W, strain CNB1, hits give low values 0.988 | S. cerevisiae deletion strains, locus YKR001C, strain vps1, hits give low values 1.01 | S. cerevisiae deletion strains, locus YKR026C, strain gcn3, hits give low values 1.04 | S. cerevisiae deletion strains, locus YKR091W, strain srl3, hits give low values 1.03 | S. cerevisiae deletion strains, locus YLL001W, strain dnm1, hits give low values 1.03 | S. cerevisiae deletion strains, locus YLL026W, hits give low values 1.04 | S. cerevisiae deletion strains, locus YLL041C, strain sdh2, hits give low values 1.03 | S. cerevisiae deletion strains, locus YLR027C, strain aat2, hits give low values 1.02 | S. cerevisiae deletion strains, locus YLR039C, strain RIC1, hits give low values 1.06 | S. cerevisiae deletion strains, locus YLR058C, strain SHM2, hits give low values 1 | S. cerevisiae deletion strains, locus YLR102C, strain apc9, hits give low values 0.999 | S. cerevisiae deletion strains, locus YLR113W, strain HOG1, hits give low values 0.975 | S. cerevisiae deletion strains, locus YLR221C, strain rsa3, hits give low values 1.02 | S. cerevisiae deletion strains, locus YLR258W, strain gsy2, hits give low values 1.04 | S. cerevisiae deletion strains, locus YLR262C, strain YPT6 (second series), hits give low values 1.03 | S. cerevisiae deletion strains, locus YLR262C, strain YPT6, hits give low values 1.02 | S. cerevisiae deletion strains, locus YLR268W, strain sec22, hits give low values 0.978 | S. cerevisiae deletion strains, locus YLR320W, strain mms22, hits give low values 1.04 | S. cerevisiae deletion strains, locus YLR330W, strain CHS5, hits give low values 0.993 | S. cerevisiae deletion strains, locus YLR342W, strain FKS1 (second series), hits give low values 0.987 | S. cerevisiae deletion strains, locus YLR342W, strain FKS1, hits give low values 1.01 | S. cerevisiae deletion strains, locus YLR357W, strain rsc2, hits give low values 1.09 | S. cerevisiae deletion strains, locus YLR370C, strain arc18, hits give low values 1.03 | S. cerevisiae deletion strains, locus YLR371W, strain rom2, hits give low values 0.982 | S. cerevisiae deletion strains, locus YLR384C, strain iki3, hits give low values 1.06 | S. cerevisiae deletion strains, locus YLR418C, strain cdc73, hits give low values 1.05 | S. cerevisiae deletion strains, locus YML016C, strain PPZ1, hits give low values 1.01 | S. cerevisiae deletion strains, locus YML032C, strain rad52, hits give low values 0.995 | S. cerevisiae deletion strains, locus YML120C, strain ndi1, hits give low values 1.02 | S. cerevisiae deletion strains, locus YML124C, strain tub3, hits give low values 0.998 | S. cerevisiae deletion strains, locus YMR058W, strain fet3, hits give low values 1.04 | S. cerevisiae deletion strains, locus YMR078C, strain ctf18, hits give low values 0.994 | S. cerevisiae deletion strains, locus YMR125W, strain sto1, hits give low values 1.03 | S. cerevisiae deletion strains, locus YMR129W, hits give low values 1.03 | S. cerevisiae deletion strains, locus YMR205C, strain PFK2, hits give low values 1.06 | S. cerevisiae deletion strains, locus YMR223W, strain ubp8, hits give low values 1 | S. cerevisiae deletion strains, locus YMR231W, strain pep5, hits give low values 1.03 | S. cerevisiae deletion strains, locus YMR263W, strain SAP30, hits give low values 0.999 | S. cerevisiae deletion strains, locus YMR307W, strain GAS1, hits give low values 1.02 | S. cerevisiae deletion strains, locus YNL067W, strain RPL9B, hits give low values 1 | S. cerevisiae deletion strains, locus YNL071W, strain lat1, hits give low values 1.02 | S. cerevisiae deletion strains, locus YNL128W, strain TEP1, hits give low values 1 | S. cerevisiae deletion strains, locus YNL153C, strain GIM3, hits give low values 0.999 | S. cerevisiae deletion strains, locus YNL183C, strain NPR1, hits give low values 0.924 | S. cerevisiae deletion strains, locus YNL209W, strain ssb2, hits give low values 1.02 | S. cerevisiae deletion strains, locus YNL233W, strain BNI4, hits give low values 1.01 | S. cerevisiae deletion strains, locus YNL248C, strain rpa49, hits give low values 1.02 | S. cerevisiae deletion strains, locus YNL250W, strain rad50, hits give low values 0.994 | S. cerevisiae deletion strains, locus YNL271C, strain bni1, hits give low values 1 | S. cerevisiae deletion strains, locus YNL298W, strain CLA4, hits give low values 0.987 | S. cerevisiae deletion strains, locus YNL307C, strain MCK1, hits give low values 1.01 | S. cerevisiae deletion strains, locus YNL322C, strain KRE1 (second series), hits give low values 1.03 | S. cerevisiae deletion strains, locus YNL322C, strain KRE1, hits give low values 1 | S. cerevisiae deletion strains, locus YNR049C, strain mso1, hits give low values 1.03 | S. cerevisiae deletion strains, locus YNR052C, strain pop2, hits give low values 0.987 | S. cerevisiae deletion strains, locus YOL006C, strain TOP1, hits give low values 1.03 | S. cerevisiae deletion strains, locus YOL012C, strain htz1 0.893 | S. cerevisiae deletion strains, locus YOL147C, strain pex11, hits give low values 0.998 | S. cerevisiae deletion strains, locus YOR001W, strain rrp6, hits give low values 1.04 | S. cerevisiae deletion strains, locus YOR061W, strain CKA2, hits give low values 1 | S. cerevisiae deletion strains, locus YOR069W, strain VPS5, hits give low values 1.01 | S. cerevisiae deletion strains, locus YOR070C, strain gyp1, hits give low values 1.02 | S. cerevisiae deletion strains, locus YOR080W, strain dia2, hits give low values 1.04 | S. cerevisiae deletion strains, locus YOR083W, strain WHI5, hits give low values 1.01 | S. cerevisiae deletion strains, locus YOR106W, strain vam3, hits give low values 0.998 | S. cerevisiae deletion strains, locus YOR136W, strain idh2, hits give low values 0.999 | S. cerevisiae deletion strains, locus YOR144C, strain elg1, hits give low values 0.993 | S. cerevisiae deletion strains, locus YOR184W, strain ser1, hits give low values 0.978 | S. cerevisiae deletion strains, locus YOR231W, strain MKK1, hits give low values 0.971 | S. cerevisiae deletion strains, locus YOR265W, strain rbl2, hits give low values 1.03 | S. cerevisiae deletion strains, locus YOR270C, strain vph1, hits give low values 1.08 | S. cerevisiae deletion strains, locus YOR290C, strain snf2, hits give low values 1.01 | S. cerevisiae deletion strains, locus YOR316C, strain cot1, hits give low values 0.995 | S. cerevisiae deletion strains, locus YPL051W, strain arl3, hits give low values 1.02 | S. cerevisiae deletion strains, locus YPL055C, strain LGE1, hits give low values 0.951 | S. cerevisiae deletion strains, locus YPL078C, strain atp4, hits give low values 1.03 | S. cerevisiae deletion strains, locus YPL106C, strain sse1, hits give low values 1.11 | S. cerevisiae deletion strains, locus YPL240C, strain hsp82, hits give low values 1.02 | S. cerevisiae deletion strains, locus YPL241C, strain CIN2, hits give low values 0.991 | S. cerevisiae deletion strains, locus YPL256C, strain CLN2, hits give low values 0.983 | S. cerevisiae deletion strains, locus YPR119W, strain clb2, hits give low values 1 | S. cerevisiae deletion strains, locus YPR141C, strain kar3, hits give low values 1 | S. cerevisiae deletion strains, locus YPR163C, strain tif3, hits give low values 0.996 | S. cerevisiae deletion strains, locus YPR167C, strain met16, hits give low values 0.999 | S. cerevisiae deletion strains, strain wtn01, hits give low values 0.988 | S. cerevisiae strains, strain wild type, hits give low values 1
